# Results published in PubChem BioAssay (NCI).
# This is part of a sample that, as a whole, favours compounds with a hit. Of some 79,000 tested, about 15% had one in any assay. Unmarked numbers belong to inactive results. Active and inactive are the calls of the source. Rule as the data show it: active = growth inhibition above about 70%; inactive = the rest.
# Test: NCI Yeast Anticancer Drug Screen. Data for the bub3 strain (AID 167)
# Details: S. cerevisiae bub3 mutant strain, at 100.0 µM, stronger effect = higher value
# Summary of the method: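 Screening used yeast with an engineered genetic alteration affecting cell cycle control. Compound-exposed cultures were compared with vehicle cultures, and reduced growth was taken as inhibition.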
row,SMILES,growth inhibition
1,CCC/C(Cl)=N\OC(=O)Nc1cccc(C(F)(F)F)c1,46%
2,[O-][n+]1c2ccc(O)cc2nc2ccc(Cl)cc21,59%
3,Clc1ccccc1C1OC1c1ccccc1Cl (stereo not drawn),-6%
4,c1ccc2c(c1)c1ncccc1c1nccnc21,-7%
5,CC(=O)Nc1ccc2c(c1)C(=Nc1ccc(C(=O)O)cc1)c1ccccc1-2,50%
6,COc1ccc(OC)c2cc3ccccc3cc12,32%
7,COc1cc(C2c3cc4c(cc3OC(NNc3ccccc3)C2C)OCO4)cc(OC)c1OC (stereo not drawn),83% (active)
8,O=C1c2cc([N+](=O)[O-])ccc2-c2cccc(F)c21,25%
9,CCCCCCCCCCCC(=O)N(C)C,98% (active)
10,CCCCCCCCCCCC1=C(O)C(=O)C=C(O)C1=O,95% (active)
11,Cc1ccc(CSC(N)=Nc2ccccc2)cc1C,34%
12,CCCCCCCCCCC1CCC(=O)O1 (stereo not drawn),99% (active)
13,O=[N+]([O-])c1cc(CCl)ccc1CCl,97% (active)
14,Nc1ccc2c(c1)C(=O)c1cccc(N)c1C2=O,87% (active)
15,CCCCCCCCCCNC(=O)OCC,99% (active)
16,CC1=C(C)Cc2c(O)ccc(O)c2C1,63%
17,COc1ccc2c(c1)C(=O)c1ccccc1C2,80% (active)
18,CCC(=O)OCCn1c2nc(=O)[nH]c(=O)c-2nc2cc(C)c(C)cc21,35%
19,O=C(OCCN1CCCCCC1)C(c1ccsc1)C1CCCCC1 (stereo not drawn),79% (active)
20,Oc1c(Br)cc(Br)cc1C1CCCCC1,97% (active)

row,SMILES,growth inhibition
1,CC1(C)[C@@H]2CC[C@]1(C)[C@H](OC(=O)CSC#N)C2,96% (active)
2,S=C(N/N=C(/c1ccccc1)c1ccccn1)N1CCCCCC1,2%
3,Cc1ccc2[nH]c3c(C)c4cc[n+](C)cc4c(C)c3c2c1,95% (active)
4,CNC(=O)OCc1c(COC(=O)NC)c(-c2ccc(-c3ccccc3)cc2)n(C)c1C,-1%
5,COc1ccccc1/C=C1\Sc2scc(-c3cccc([N+](=O)[O-])c3)[n+]2C1=O,84% (active)
6,O=[N+]([O-])c1ccc2c(c1)C(N1CCN(CCO)CC1)Cc1ccc(F)cc1S2 (stereo not drawn),24%
7,Cc1ccc(CCC2=CCCc3c2ccc2ccccc32)cc1,15%
8,O=[N+]([O-])c1cccc2nccc(NCCCO)c12,-9%
9,Cc1ccc(-n2cc(-c3ccc(Cl)cc3)c(C#N)c2N)cc1,8%
10,Cc1ccc(S/N=C\c2ccccc2O)cc1,4%
11,O=C(O)C1OC1(c1cccc(Cl)c1)c1ccccc1Cl (stereo not drawn),92% (active)
12,NC(=S)N/N=C\c1nccc2ccccc12,97% (active)
13,Clc1cccc(C(Nc2nncs2)Nc2nncs2)c1Cl,77% (active)
14,O=C(OCC=C1CCCC1)c1cc([N+](=O)[O-])cc([N+](=O)[O-])c1,96% (active)
15,O=C(Nc1ccccc1)C(=O)C(C(=O)c1ccccc1)C(c1ccccc1)c1ccccc1 (stereo not drawn),18%
16,N#CN1C2CCC1CC(=O)C2,31%
17,COc1ccccc1C(=O)OCC1CCCN2CCCCC12 (stereo not drawn),97% (active)
18,CCNc1nnc(CSc2nc(-c3ccccc3)c(-c3ccccc3)[nH]2)s1,82% (active)
19,O=C1c2ccccc2-c2n[nH]c3cccc1c23,53%

# Test: NCI Yeast Anticancer Drug Screen. Data for the wt2 strain (AID 169);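 also: 0% = growth of vehicle-treated yeast cultures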
# Details: S. cerevisiae wt2 strain growth inhibition; at 1.2 µM; stronger effect = higher value
# Summary of the method: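 The panel's yeast strains carry defined changes in DNA repair or cell cycle genes. Each strain is grown with compound, and growth loss is scored relative to vehicle.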
row,SMILES,growth inhibition
1,CCC/C(Cl)=N\OC(=O)Nc1cccc(C(F)(F)F)c1,21%
2,[O-][n+]1c2ccc(O)cc2nc2ccc(Cl)cc21,5%
3,Clc1ccccc1C1OC1c1ccccc1Cl (stereo not drawn),-49%
4,c1ccc2c(c1)c1ncccc1c1nccnc21,9%
5,CC(=O)Nc1ccc2c(c1)C(=Nc1ccc(C(=O)O)cc1)c1ccccc1-2,-2%
6,COc1ccc(OC)c2cc3ccccc3cc12,-23%
7,COc1cc(C2c3cc4c(cc3OC(NNc3ccccc3)C2C)OCO4)cc(OC)c1OC (stereo not drawn),-2%
8,O=C1c2cc([N+](=O)[O-])ccc2-c2cccc(F)c21,-1%
9,CCCCCCCCCCCC(=O)N(C)C,-6%
10,CCCCCCCCCCCC1=C(O)C(=O)C=C(O)C1=O,3%
11,Cc1ccc(CSC(N)=Nc2ccccc2)cc1C,2%
12,CCCCCCCCCCC1CCC(=O)O1 (stereo not drawn),-1%
13,O=[N+]([O-])c1cc(CCl)ccc1CCl,3%
14,Nc1ccc2c(c1)C(=O)c1cccc(N)c1C2=O,-2%
15,CCCCCCCCCCNC(=O)OCC,-3%
16,CC1=C(C)Cc2c(O)ccc(O)c2C1,-12%
17,COc1ccc2c(c1)C(=O)c1ccccc1C2,-1%
18,CCC(=O)OCCn1c2nc(=O)[nH]c(=O)c-2nc2cc(C)c(C)cc21,-8%
19,O=C(OCCN1CCCCCC1)C(c1ccsc1)C1CCCCC1 (stereo not drawn),6%
20,Oc1c(Br)cc(Br)cc1C1CCCCC1,-23%

row,SMILES,growth inhibition
1,CC1(C)[C@@H]2CC[C@]1(C)[C@H](OC(=O)CSC#N)C2,1%
2,S=C(N/N=C(/c1ccccc1)c1ccccn1)N1CCCCCC1,5%
3,Cc1ccc2[nH]c3c(C)c4cc[n+](C)cc4c(C)c3c2c1,3%
4,CNC(=O)OCc1c(COC(=O)NC)c(-c2ccc(-c3ccccc3)cc2)n(C)c1C,-30%
5,COc1ccccc1/C=C1\Sc2scc(-c3cccc([N+](=O)[O-])c3)[n+]2C1=O,18%
6,O=[N+]([O-])c1ccc2c(c1)C(N1CCN(CCO)CC1)Cc1ccc(F)cc1S2 (stereo not drawn),-2%
7,Cc1ccc(CCC2=CCCc3c2ccc2ccccc32)cc1,-3%
8,O=[N+]([O-])c1cccc2nccc(NCCCO)c12,-27%
9,Cc1ccc(-n2cc(-c3ccc(Cl)cc3)c(C#N)c2N)cc1,-1%
10,Cc1ccc(S/N=C\c2ccccc2O)cc1,4%
11,O=C(O)C1OC1(c1cccc(Cl)c1)c1ccccc1Cl (stereo not drawn),-35%
12,NC(=S)N/N=C\c1nccc2ccccc12,-5%
13,Clc1cccc(C(Nc2nncs2)Nc2nncs2)c1Cl,-2%
14,O=C(OCC=C1CCCC1)c1cc([N+](=O)[O-])cc([N+](=O)[O-])c1,-3%
15,O=C(Nc1ccccc1)C(=O)C(C(=O)c1ccccc1)C(c1ccccc1)c1ccccc1 (stereo not drawn),1%
16,N#CN1C2CCC1CC(=O)C2,-18%
17,COc1ccccc1C(=O)OCC1CCCN2CCCCC12 (stereo not drawn),-18%
18,CCNc1nnc(CSc2nc(-c3ccccc3)c(-c3ccccc3)[nH]2)s1,-3%
19,O=C1c2ccccc2-c2n[nH]c3cccc1c23,-20%
